# PubChem BioAssay AID588436 (Broad Institute, 2011)
# The campaign covered roughly 350,000 compounds. About 550 (0.16%) were called active. This excerpt belongs to a sample that is enriched for actives. Values without a mark were called inactive. Cut-off read from the data, not from the text of the source: active = activation mostly above about 9.7% (no sharp cut-off); inconclusive = no clear call, values can overlap the other calls; inactive = mostly below about 3.7%.
# Test: induces V. cholerae light production without autoinducers, primary screen, BH1578 luxS cqsA deficient, single point (AID 588436)
# Settings: V. cholerae BH1578 lux reporter, luminescence, 6 h, at 18.7 µM; stronger effect = higher value
row,Compound,activation
1,Cc1ccnc(NC(=O)CCC(=O)N(CC(=O)NCc2ccccc2)Cc2ccco2)c1,-0.537%
2,Cc1cc(C)nc(SCc2cn3c(C)cc(C)nc3n2)n1,-0.12%
3,COc1ccc(Cl)cc1NC(=O)CN(C)Cc1ccc(OC)c(OC)c1,-0.294%
4,CCOc1ccc(S(=O)(=O)N/N=C(\C)c2ccc(Cl)c(Cl)c2Cl)cc1,inactive
5,Cc1ccc(Cl)cc1NC(=O)C1CCCN(c2cnccn2)C1 (stereo not given),-2.5%
6,COC(=O)C1=C(C)NC(=O)NC1/C=C/c1ccccc1 (stereo not given),33.3% (active)
7,CCCCC(=O)Nc1ccccc1N1CCN(c2ccc(F)cc2)CC1,inactive
8,CN(CC(=O)Nc1ccc(OC(F)(F)F)cc1)C(=O)C1CCC1,18.8% (active)
9,CN(C)c1ccc(CNC2C3CC4CC(C3)CC2C4)cc1 (stereo not given),-0.358%
10,Cc1oc2cc3oc(=O)ccc3cc2c1C,-0.488%
11,COC(=O)CN1C(=O)C(C)(C)Oc2ccc(C(=O)Nc3cccc(OC)c3)cc21,-0.813%
12,O=[N+]([O-])c1cnc2ccc3ccccc3c2c1,31.2% (active)
13,COc1ccc2[nH]c(=O)c(CNc3ccc(C)c(C)c3)cc2c1,16.7% (active)
14,Cc1ccc(SCC(=O)c2sc(-c3ccccc3)nc2C)cc1,25% (active)
15,CCN(CC(=O)NCc1ccc(Cl)cc1)C(=O)CSc1ccccc1,39.3% (active)
16,COc1ccc(NC(=O)CN(C)C(=O)CNC(=O)C2CCCCC2)cc1,1.72%
17,N#Cc1c(C(F)(F)F)cc(-c2cccs2)nc1N1CCCCC1,-0.871%
18,Cc1cc(=O)oc2cc(OC(C)C(=O)Nc3ccc(N4CCOCC4)cc3)ccc12 (stereo not given),inactive

row,Compound,activation
1,CCCCNC(=O)C1CCCN(S(=O)(=O)c2ccc(S(=O)(=O)NCC(C)C)cc2)C1 (stereo not given),-0.448%
2,COc1ccc(C)cc1NC(=O)NCCCCc1ccccc1,inactive
3,Cn1nnnc1NCc1ccc(Cl)c(Cl)c1,inactive
4,CC(C)CC(=O)N1CCN(Cc2ccccc2Br)CC1,144% (active)
5,COCCNC(=O)c1ccc2c(c1)ncn2-c1ccc(C)c(Cl)c1,inactive
6,COc1ccccc1C(=O)NC(=O)COC(=O)C1CC1,0.621%
7,O=C(Nc1ccc(F)cc1)c1cc2c(s1)CCCC2,0.953%
8,Cc1cc(NC(=O)CN2CCC(O)(c3cccc(F)c3)CC2)no1,-11.8%
9,O=C(Nc1ccc2c(c1)CCC2)c1cccc(S(=O)(=O)Nc2ccccc2Cl)c1,0.69%
10,COc1ccc(S(=O)(=O)N2CCSCC2)cc1,inactive
11,Cc1cc(C(=O)OCC(=O)Nc2ccccc2Cl)c(C)o1,11.9%
12,CN(C)/C=C/c1c(C#N)c(=O)ncn1Cc1ccccc1,inactive
13,CCOC(=O)c1nnn(-c2nonc2-n2cccc2)c1CN1CCC(C(=O)OCC)CC1,inactive
14,Cc1cccc(-c2oc3ccc(-c4ccc5c(c4)OCO5)cc3c2C#Cc2cncn2C)c1,-1.22%
15,COC(=O)c1ccc(CNC(=O)Cn2cc(C)c(=O)[nH]c2=O)cc1,-1.31%
16,COC(=O)c1ccc(N(CC(=O)NC2CCCC2)C(=O)CNC(=O)c2ccco2)cc1,-0.813%
17,Fc1c(F)c(C(F)(F)F)c(F)c(F)c1N1CCN(c2ccc3nnc(C(F)(F)F)n3n2)CC1,0.463%
